Consider 38 molecules from PubChem BioAssay (Tox21).

Results filed as inconclusive are left out. A number with no mark means an inactive call. Activity calls are given as the source filed them. Calls come from the whole dose curve; as a rule, active = well fitted curve in the direction sought with a large enough effect in the repeat runs; inconclusive = weak or mixed curves; inactive = no such curve, though single readings can be large; an effect the other way counts as inactive or inconclusive.
% is set by controls: 0 for no effect and ±100 for the full control effect.

Chain of Nuclear receptor subfamily 1 group I member 3 (Homo sapiens) (Q14994 whole entry, looked up): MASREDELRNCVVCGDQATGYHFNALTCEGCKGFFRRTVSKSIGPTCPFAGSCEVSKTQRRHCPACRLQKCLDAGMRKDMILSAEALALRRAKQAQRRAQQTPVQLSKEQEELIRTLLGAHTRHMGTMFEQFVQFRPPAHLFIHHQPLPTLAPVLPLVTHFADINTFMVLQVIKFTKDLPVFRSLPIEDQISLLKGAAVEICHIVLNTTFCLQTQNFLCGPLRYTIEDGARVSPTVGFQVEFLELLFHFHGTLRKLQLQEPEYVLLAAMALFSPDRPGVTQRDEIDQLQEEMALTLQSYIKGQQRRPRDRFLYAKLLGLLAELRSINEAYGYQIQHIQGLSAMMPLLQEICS

The first test has as its target Nuclear receptor subfamily 1 group I member 3 (Homo sapiens) (UniProt Q14994). The test is described as follows: qHTS assay to identify small molecule antagonists of the constitutive androstane receptor (CAR) signaling pathway (AID 1224838). Note: nearly all actives have a fitted effect of over 40% in size. Particulars: HepG2-CYP2B6-hCAR luciferase, CITCO-stimulated, 24 h; series mostly up to 92.4 µM; activity, negative = inhibition: at the top concentration. The gist of the method: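 HepG2 cells stably co-transfected with hCAR and a CYP2B6-2.2kb luciferase reporter were seeded 4 h before compound addition at 15 concentrations. Cells were stimulated with 50 nM CITCO (final) for 24 h at 37 C; luciferase luminescence was then read.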
Regarding `O=S(=O)(O)c1cccc2c(S(=O)(=O)O)cccc12`, the “activity, negative = inhibition” value is 0.953%.
Turning to `COc1ccnc(CS(=O)c2nc3cc(OC(F)F)ccc3[nH]2)c1OC` (stereo unspecified), the “activity, negative = inhibition” value is 72.7%.
Still for that read-out and setting: with `CCCO[Si](OCCC)(OCCC)OCCC` the figure was 3.89%; with `C=COCC1CCC(COC=C)CC1` (stereo unspecified), 3.33%.
Still for that read-out and setting: with `CCCc1nn(C)c2c(=O)[nH]c(-c3cc(S(=O)(=O)N4CCN(C)CC4)ccc3OCC)nc12` the figure was 36.4% [at 42.5 µM].
Turning to `CC1=CCC(O)(C(C)C)CC1` (stereo unspecified), the “activity, negative = inhibition” value is -0.689%.
Still for that read-out and setting: then `CCOC(=O)COC(=O)c1ccccc1C(=O)OCC`, with 16.4%; and `CCC(C(=O)NC(=O)NC(C)=O)c1ccccc1` (stereo unspecified), with 22.5% [at 42.5 µM].
Same read-out and setting: with `O=C(CO)[C@@H](O)[C@H](O)[C@@H](O)CO` the figure was -7.76% [at 42.5 µM]; with `CN(C)[C@@H]1C(=O)C(C(=O)NCN2CCCC2)=C(O)[C@@]2(O)C(=O)C3=C(O)c4c(O)cccc4[C@@](C)(O)C3C[C@@H]12` (stereo partly specified), 17.2% [at 42.5 µM]; with `CCCCOCCOC(=O)CCCCCCCCC(=O)OCCOCCCC`, -13.3%.
The same measure, in the same setting: with `NC(=O)Cc1cccc2ccccc12` the figure was 22.1%.
For `CO[Si](C)(OC)c1ccccc1`, the “activity, negative = inhibition” value is 4.28%.
As to `CCOC(=O)CCC(=O)OCC`, the “activity, negative = inhibition” value is 9.12%.
The same measure, in the same setting: then `O=C(O)CCSCCC(=O)O`, with -12.6%; and `CN1C(C)(C)CC(O)CC1(C)C`, with -9.31%.
Consider `O=C1c2ccccc2C(=O)c2cc(O)ccc21`, for which the “activity, negative = inhibition” value is 191%.
The same measure, in the same setting: then `C=CCOCC(O)CO` (stereo unspecified), with 8.61%; and `COc1cc(C(=O)OC(COCCC(C)C)CN2CCOCC2)cc(OC)c1OC` (stereo unspecified), with 21.8% [at 42.5 µM]; and `O=C(O)CCCC[P+](c1ccccc1)(c1ccccc1)c1ccccc1`, with 3.51% [at 42.5 µM].
On the same count and under the same terms, then `Cc1cccc(C)c1NC(=O)CC12CCCN1CCC2`, with -20.1% [at 42.5 µM].
Still for that read-out and setting: with `CC1=NS(=O)(=O)c2cc(Cl)ccc2N1` the figure was 1.61% [at 42.5 µM]; with `CC(C)C(=O)OC(=O)C(C)C`, 1.3%; with `CC/C=C\CCOC(C)OCC` (stereo unspecified), -4.4% [at 42.5 µM].
`CC(=O)C1CCCCC1=O` (stereo unspecified): the “activity, negative = inhibition” value was -2.66%.
On the same count and under the same terms, then `CC(C)(C)C(=O)c1ccccc1`, with 3.42%.
As for `O=C(c1ccccc1)C1(O)CCCCC1`, the “activity, negative = inhibition” value was -0.623%.
The same measure, in the same setting: with `CC1(C)OC[C@@H](COC(=O)CCc2ccc(OC[C@@H](O)CNCCNC(=O)N3CCOCC3)cc2)O1` the figure was -11% [at 42.5 µM]; with `CCCCCCC1CCC(=O)O1` (stereo unspecified), -7.33%.
Turning to `CCCCN(CCC(=O)OCC)C(C)=O`, the “activity, negative = inhibition” value is 19.5%.
The same measure, in the same setting: with `CCCCCCCCCCCCCCCCCCO` the figure was -5.26% [at 42.5 µM]; with `C[N+]12CCC(CC1)C(OC(=O)C(O)(c1ccccc1)c1ccccc1)C2` (stereo unspecified), 15.6% [at 42.5 µM].
On the same count and under the same terms, with `Clc1cc(Cl)cc(Cl)c1` the figure was -8.2%; with `CC1=NN(c2cccc(S(=O)(=O)O)c2)C(=O)C1`, -2.64%.
On the same count and under the same terms, with `CN(C)CCN(C)CCN(C)C` the figure was -1.64%.
In the case of `Cc1cc(C)c(N=Nc2c(O)c(S(=O)(=O)O)cc3cc(S(=O)(=O)O)ccc23)cc1C`, the activity, negative = inhibition is -3.25% [at 8.39 µM].
On the same count and under the same terms, with `C[N+](C)(C)CCCCCCCCCC[N+](C)(C)C` the figure was -6.66% [at 42.5 µM]; with `NC(=O)N[C@@H](CCC(=O)O)C(=O)O`, 10.9% [at 42.5 µM].

The target is the same in the next test. The test is described as follows: qHTS assay to identify small molecule agonists of the constitutive androstane receptor (CAR) signaling pathway (AID 1224839). Note: nearly all actives have a fitted effect of over 15% in size. Note: potency is the fitted concentration of half-maximal effect. Particulars: HepG2 hCAR CYP2B6-luciferase, agonist mode, 24 h; series mostly up to 92.4 µM; activation: at the top concentration. The gist of the method:
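Luminescence read-out (ONE-Glo, 30 min, room temperature) from double-stable HepG2-CYP2B6-hCAR cells exposed 24 h to 15-point compound series in presence of 0.75 uM PK11195 final.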
Turning to `O=S(=O)(O)c1cccc2c(S(=O)(=O)O)cccc12`, the “activation” value was -1.98%.
The same measure, in the same setting: then `COc1ccnc(CS(=O)c2nc3cc(OC(F)F)ccc3[nH]2)c1OC` (stereo unspecified), with 10.1%; and `CCCO[Si](OCCC)(OCCC)OCCC`, with -0.67%.
Same read-out and setting: with `C=COCC1CCC(COC=C)CC1` (stereo unspecified) the figure was 0.0846%; with `CCCc1nn(C)c2c(=O)[nH]c(-c3cc(S(=O)(=O)N4CCN(C)CC4)ccc3OCC)nc12`, -1.44% [at 42.5 µM].
Consider `CC1=CCC(O)(C(C)C)CC1` (stereo unspecified), for which the “activation” value is -1.93%.
Still for that read-out and setting: then `CCOC(=O)COC(=O)c1ccccc1C(=O)OCC`, with 9.76%.
Turning to `CCC(C(=O)NC(=O)NC(C)=O)c1ccccc1` (stereo unspecified), the “activation” value is -2.35% [at 42.5 µM].
For the molecule `O=C(CO)[C@@H](O)[C@H](O)[C@@H](O)CO`, the “activation” value is -2.23% [at 42.5 µM].
Turning to `CN(C)[C@@H]1C(=O)C(C(=O)NCN2CCCC2)=C(O)[C@@]2(O)C(=O)C3=C(O)c4c(O)cccc4[C@@](C)(O)C3C[C@@H]12` (stereo partly specified), the “activation” value is 0.918% [at 42.5 µM].
As for `CCCCOCCOC(=O)CCCCCCCCC(=O)OCCOCCCC`, the “activation” value was -2.07%.
Still for that read-out and setting: with `NC(=O)Cc1cccc2ccccc12` the figure was -0.555%; with `CO[Si](C)(OC)c1ccccc1`, -3.99%.
`CCOC(=O)CCC(=O)OCC`: the “activation” value is -0.316%.
Take `O=C(O)CCSCCC(=O)O`: the “activation” value was -2.06%.
Same read-out and setting: then `CN1C(C)(C)CC(O)CC1(C)C`, with 2.19%.
As for `O=C1c2ccccc2C(=O)c2cc(O)ccc21`, the Potency is 54.5 µM (active).
On to `C=CCOCC(O)CO` (stereo unspecified), for which the “activation” value was -2.57%.
The same measure, in the same setting: then `COc1cc(C(=O)OC(COCCC(C)C)CN2CCOCC2)cc(OC)c1OC` (stereo unspecified), with 0.614% [at 42.5 µM]; and `O=C(O)CCCC[P+](c1ccccc1)(c1ccccc1)c1ccccc1`, with 0.0049% [at 42.5 µM].
Take `Cc1cccc(C)c1NC(=O)CC12CCCN1CCC2`: the “activation” value was -0.0119% [at 42.5 µM].
As for `CC1=NS(=O)(=O)c2cc(Cl)ccc2N1`, the “activation” value was -0.783% [at 42.5 µM].
Consider `CC(C)C(=O)OC(=O)C(C)C`, for which the “activation” value was -0.585%.
Same read-out and setting: with `CC/C=C\CCOC(C)OCC` (stereo unspecified) the figure was 1.64% [at 42.5 µM].
`CC(=O)C1CCCCC1=O` (stereo unspecified): the “activation” value was 1.28%.
Same read-out and setting: with `CC(C)(C)C(=O)c1ccccc1` the figure was 0.223%; with `O=C(c1ccccc1)C1(O)CCCCC1`, -0.756%; with `CC1(C)OC[C@@H](COC(=O)CCc2ccc(OC[C@@H](O)CNCCNC(=O)N3CCOCC3)cc2)O1`, 2.21% [at 42.5 µM].
As to `CCCCCCC1CCC(=O)O1` (stereo unspecified), the “activation” value was -2.55%.
As for `CCCCN(CCC(=O)OCC)C(C)=O`, the “activation” value was 10.5%.
Turning to `CCCCCCCCCCCCCCCCCCO`, the “activation” value was -0.0461% [at 42.5 µM].
Consider `C[N+]12CCC(CC1)C(OC(=O)C(O)(c1ccccc1)c1ccccc1)C2` (stereo unspecified), for which the “activation” value is -0.195% [at 42.5 µM].
Still for that read-out and setting: then `Clc1cc(Cl)cc(Cl)c1`, with -2.85%; and `CC1=NN(c2cccc(S(=O)(=O)O)c2)C(=O)C1`, with -1.49%; and `CN(C)CCN(C)CCN(C)C`, with -1.66%.
`Cc1cc(C)c(N=Nc2c(O)c(S(=O)(=O)O)cc3cc(S(=O)(=O)O)ccc23)cc1C`: the activation is 7.37% [at 8.39 µM].
`C[N+](C)(C)CCCCCCCCCC[N+](C)(C)C`: the “activation” value was -3.04% [at 42.5 µM].
`NC(=O)N[C@@H](CCC(=O)O)C(=O)O`: the “activation” value is 0.293% [at 42.5 µM].
